# Activity calls are given as the source filed them. Unless noted, the rule behind the calls is not given here.
# Assays:
# [1] = kinase inhibitors against Plasmodium liver-stage infection, cell-based, known kinase inhibitor set, luminescence, hepatoma host viability (AID 624392); details: Plasmodium liver stage in hepatoma cells, luciferase luminescence, concentration not given here; liver cell % of control: measured here: host liver cell viability; parasite % of control: stronger effect = lower value;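 note: infected cells incubated roughly two days before readout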
# [2] = modulators of glucocorticoid suppression of NF-kB, cell-based, luciferase, IL-1B stimulus, dexamethasone (AID 624486); details: NF-kB luciferase reporter, IL-1B + dexamethasone, luminescence; percent of negative control (+Dex): actives lie on both sides, concentration not given here; z-score: measured here: IL-1B alone, no Dex;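 for percent of negative control (+Dex): 100% = mean signal of vehicle control wells on the plate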
# [3] = kinase inhibitors altering Pseudomonas killing of worms, whole organism (AID 651566);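 note: tested at 14 µM; sign flipped so higher z means a lower ratio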; details: C. elegans killed by P. aeruginosa, survival ratio
# [4] = activators of macrophage pro-inflammatory response, cell-based, murine, luminescence (AID 652131); details: murine macrophage pro-inflammatory reporter, stronger effect = higher value
# [5] = target: Cellular tumor antigen p53 (Homo sapiens) (UniProt P04637); assay: kinase inhibitors altering GFP-p53 stability in HPV16-positive cells, imaging, known kinase inhibitor set, EGFP/DsRed ratio (AID 1053116); details: stronger effect = higher value; EGFP object count: measured here: GFP-p53 positive objects count;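 note: cells exposed to compounds for 24 h at 37 °C before reading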
# [6] = IRF3 reporter activation in THP-1 macrophages, cell-based, PMA-stimulated THP-1, luminescence (AID 1053176); details: PMA-differentiated THP-1, IRF3 reporter luminescence; stronger effect = higher value
# [7] = survival rescue of mitochondrial mutant cells in low glucose, primary screen, MELAS cybrids, Rieske KO mouse fibroblasts, CellTiter-Glo (AID 1508586;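 active = mean z-score across replicates of 1.96 or higher in either the MELAS or the Rieske mutant cell line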;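 note: z relative to plate mean and SD of compound and empty wells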)
# [8] = MELAS cybrid survival, CellTiter-Glo 48 h, stronger effect = higher value
# [9] = Rieske KO mouse fibroblast survival, CellTiter-Glo 72 h
# Sequence of Cellular tumor antigen p53 (Homo sapiens) (P04637 whole entry, looked up): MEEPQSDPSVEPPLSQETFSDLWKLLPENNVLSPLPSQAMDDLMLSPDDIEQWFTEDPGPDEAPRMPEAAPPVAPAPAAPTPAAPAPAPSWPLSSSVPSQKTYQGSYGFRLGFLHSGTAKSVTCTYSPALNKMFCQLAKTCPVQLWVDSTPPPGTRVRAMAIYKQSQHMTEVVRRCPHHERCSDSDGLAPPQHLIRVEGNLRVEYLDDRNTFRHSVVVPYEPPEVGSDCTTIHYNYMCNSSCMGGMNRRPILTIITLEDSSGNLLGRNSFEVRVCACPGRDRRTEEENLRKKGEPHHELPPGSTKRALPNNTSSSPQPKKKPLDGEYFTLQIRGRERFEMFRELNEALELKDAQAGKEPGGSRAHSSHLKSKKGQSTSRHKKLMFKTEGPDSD
Compound,liver cell % of control [1],parasite % of control [1],percent of negative control (+Dex) [2],z-score [2],z-score [3],z-score [4],EGFP object count [5],EGFP/DsRed ratio [5],fraction signal [6],"z-score [7, 8]","z-score [7, 9]"
c1cnn2ncc(-c3ccnc(NCCCN4CCOCC4)n3)c2c1,91.2%,426% (inactive),57% (inactive),-4.11,0.63 (inactive),-1.59 (inactive),1.5,0.248 (inactive),-0.004 (inactive),-0.792 (inactive),-0.375
CN1CCN(C(=O)c2ccc(NC(=O)Nc3ccc(N(C)c4ccnc(Nc5ccc(CS(C)(=O)=O)cc5)n4)cc3)cc2)CC1,86.4%,77.1% (inactive),85.5% (inactive),-0.585,0.175 (inactive),4.5 (inactive),2,0.13 (inactive),-0.0115 (inactive),0.142 (inactive),0.134
CS(=O)(=O)Nc1ccc(N=Cc2c(O)[nH]c3ccccc23)cc1,95.2%,107% (inactive),108% (inactive),1.36,0.265 (inactive),2.34 (inactive),4,0.123 (inactive),-0.0045 (inactive),1.4 (inactive),-0.36
COc1ccc(CNC(=O)c2ccc(-c3cc(-c4nnc(C)o4)ccc3C)cc2)cc1,172%,67.1% (inactive),102% (inactive),0.42,1.23 (inactive),-0.363 (inactive),3,0.129 (inactive),-0.008 (inactive),-0.23 (inactive),-0.248
CCn1c(-c2nonc2N)nc2cncc(C(=O)NCCNC)c21,80.5%,190% (inactive),89% (inactive),-0.865,0.43 (inactive),-0.531 (inactive),7,0.122 (inactive),-0.011 (inactive),3 (active),0.0886
CCn1c(-c2nonc2N)nc2c(C#CC(C)(C)O)nc(O[C@@H](CN)c3ccccc3)cc21,49.4%,14.1% (inactive),132% (inactive),3.44,0.92 (inactive),1 (inactive),10.5,0.166 (inactive),0.0005 (inactive),1.1,4
CCCN1CCCC(c2ccc(Nc3nc(Nc4cc(F)ccc4C(N)=O)c4cc[nH]c4n3)c(OC)c2)C1 (centres undefined),71%,101% (inactive),73.5% (inactive),-2.44,1.62 (inactive),-0.56 (inactive),50.5,0.576 (inactive),-0.003 (inactive),-0.991,4.23
O=C(NC1NNC2CC(c3ccccc3)CCC21)C1CC1 (centres undefined),191%,74.3% (inactive),104% (inactive),0.375,-1.73 (inactive),0.532 (inactive),2.5,0.139 (inactive),0.012 (inactive),-0.677 (inactive),-0.221
CCOc1ccc2c(-c3ccnc(Nc4cc(OC)cc(C(F)(F)F)c4)n3)cnn2n1,65.9%,254% (inactive),86.5% (inactive),1.62,-0.445 (inactive),0.258 (inactive),6,0.102 (inactive),-0.001 (inactive),0.655 (inactive),-0.17
COc1ccc(-c2ccc3c(NC(=O)C4CC4)n[nH]c3n2)cc1,119%,77.2% (inactive),130% (inactive),2.11,0.15 (inactive),2.53 (inactive),6,0.0694 (inactive),0.0035 (inactive),1.36 (inactive),0.0157
NS(=O)(=O)c1ccc(N=Nc2c(O)[nH]c3ccc(C(=O)NCc4ccncc4)cc23)cc1,77.7%,86.4% (inactive),95% (inactive),-0.595,-0.105 (inactive),0.051 (inactive),8,0.126 (inactive),-0.001 (inactive),-0.207 (inactive),-0.126
CCn1c(-c2nonc2N)nc2c(C#CC(C)(C)O)ncc(OCC3CCNCC3)c21,88.1%,91.5% (inactive),86% (inactive),-0.76,-1.35 (inactive),3.98 (inactive),13,0.169 (inactive),0.002 (inactive),0.123 (inactive),-0.292
CC(C)(CO)CNC(=O)c1ccc2[nH]c(O)c(N=Nc3ccc(S(N)(=O)=O)cc3)c2c1,82.1%,103% (inactive),93% (inactive),-0.01,-1.1 (inactive),-0.381 (inactive),3,0.052 (inactive),-0.004 (inactive),-0.345 (inactive),-0.442
NS(=O)(=O)c1ccc(N=Nc2c(O)[nH]c3ccc(Cl)cc23)cc1,91.6%,111% (inactive),112% (inactive),0.905,0.005 (inactive),0.24 (inactive),6.5,0.227 (inactive),0.0005 (inactive),1.43 (inactive),-0.311

# Source: PubChem BioAssay
